In PubChem BioAssay (NCI) one finds growth inhibition data, which are given here for nine molecules.

This is part of a sample that, as a whole, favours compounds with a hit. Of some 79,000 tested, about 15% had one in any assay. Values without a mark were called inactive. Activity calls are given as the source filed them. No stated cut-off is given here; in the data, active means growth inhibition above about 70%; inactive means the rest.

The nature of assay [1]: NCI Yeast Anticancer Drug Screen. Data for the rad50 strain (AID 155).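 Further: 0% = growth of vehicle-only cultures of the same strain.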 Conditions: S. cerevisiae rad50 strain growth inhibition, hits give high values. In a few lines: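 Yeast carrying a defined DNA repair defect were exposed to test compounds, and growth was compared with vehicle-treated controls to give percent inhibition.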
The nature of assay [2]: NCI Yeast Anticancer Drug Screen. Data for the mec2-1 strain (AID 157). Conditions: S. cerevisiae mec2-1 strain, hits give high values. In a few lines:
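Each compound was tested on mec2-1 yeast, a strain altered in DNA damage repair or cell cycle control. Growth inhibition is reported relative to vehicle.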

The nature of assay [3]: NCI Yeast Anticancer Drug Screen. Data for the cln2 rad14 strain (AID 165).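 Further: 0% = growth equal to vehicle treated cultures.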 Conditions: S. cerevisiae cln2 rad14 strain, hits give high values. In a few lines:
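Test compounds were added to cln2 rad14 yeast cultures; inhibition of growth was then determined by comparison with vehicle treatment.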

A short description of assay [4]: NCI Yeast Anticancer Drug Screen. Data for the bub3 strain (AID 167). The settings on record: S. cerevisiae bub3 mutant strain, hits give high values. In a few lines:
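Compounds were applied to a genetically altered yeast strain carrying a cell-cycle control defect. Growth inhibition was scored against vehicle-treated controls.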

A short description of assay [5]: NCI Yeast Anticancer Drug Screen. Data for the mlh1 rad18 strain (AID 175). Conditions: S. cerevisiae mlh1 rad18 strain growth inhibition, hits give high values. In a few lines:
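Inhibition values reflect reduced growth of mutant yeast versus vehicle-treated controls following compound exposure; the mutations affect DNA damage repair.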

Assay [6] is described as follows: NCI Yeast Anticancer Drug Screen. Data for the sgs1 mgt1 strain (AID 161).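 Further: 0% = growth of cultures given vehicle only.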 The settings on record: S. cerevisiae sgs1 mgt1 strain, hits give high values. In a few lines:
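Mutant yeast exposed to compound; growth scored against vehicle-only wells.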

Where [7] appears, read: at 5.0 µM (retest, dose inferred, filed as 0.5).
Setting [8] is: at 50.0 µM (retest, dose inferred, filed as 5.0).

For `O=C(O)CSCc1ccc(Cl)cc1`, the growth inhibition is -2% in assay [1] (setting [7]); 1% in assay [1] (setting [8]); 3.7% in assay [1] (at 50.0 µM); 2% in assay [2] (setting [7]); -3% in assay [2] (setting [8]); -32.9% in assay [2] (at 50.0 µM). For the same molecule, the growth inhibition in assay [3] (setting [7]) was 0%; in assay [3] (setting [8]), -7%; in assay [3] (at 50.0 µM) it was 29.3%; in assay [4] (setting [7]), 2%; in assay [4] (setting [8]), 4%; in assay [4] (at 50.0 µM), 6.1%. The growth inhibition in assay [5] (setting [7]) is -1%; in assay [5] (setting [8]) it was -3%; in assay [5] (at 50.0 µM), -6.45%.
Consider `Clc1ccc(CN2CCCN(Cc3ccc(Cl)cc3)C2c2cc3ccccc3c3ccccc23)cc1`, for which the growth inhibition was 19% in assay [2] (setting [7]); 98% (active) in assay [2] (setting [8]); 68.5% in assay [2] (at 50.0 µM); 38% in assay [6] (setting [7]); 98% (active) in assay [6] (setting [8]); 87.8% (active) in assay [6] (at 50.0 µM). The growth inhibition in assay [3] (setting [7]) is 22%; in assay [3] (setting [8]), 96% (active); in assay [3] (at 50.0 µM), 33.1%; in assay [4] (setting [7]), 22%; in assay [4] (setting [8]), 98% (active); in assay [4] (at 50.0 µM) it was 98.7% (active). Besides, the growth inhibition in assay [5] (setting [7]) is 45%; in assay [5] (setting [8]) it was 98% (active); in assay [5] (at 50.0 µM), 89.2% (active).
For `COc1cccc2c1C(=O)c1c(O)c3c(c(O)c1C2=O)CC(O)(C(C)=O)CC3OC1CC(N)C(O)C(C)O1` (centres undefined), the growth inhibition in assay [1] (setting [7]) was 25%; in assay [1] (setting [8]), 40%; in assay [2] (setting [7]), 12%; in assay [2] (setting [8]) it was 21%; in assay [6] (setting [7]) it was 20%; in assay [6] (setting [8]), 29%. In addition, the growth inhibition in assay [3] (setting [7]) is 14%; in assay [3] (setting [8]) it was 9%; in assay [4] (setting [7]) it was 36%; in assay [4] (setting [8]), 40%; in assay [5] (setting [7]), 23%; in assay [5] (setting [8]) it was 28%.
Turning to `COC(=O)C(=O)C(C(=O)C(c1ccccc1)c1ccccc1)c1nc2n(c1O)/C(=N/C(=O)Nc1ccc(Cl)cc1)N=N2` (centres undefined), the growth inhibition is 6% in assay [2] (setting [7]); 58% in assay [2] (setting [8]); 87.2% (active) in assay [2] (at 50.0 µM); 6% in assay [6] (setting [7]); 80% (active) in assay [6] (setting [8]); 85.7% (active) in assay [6] (at 50.0 µM). Further, the growth inhibition in assay [3] (setting [7]) is -11%; in assay [3] (setting [8]), 30%; in assay [3] (at 50.0 µM), 56.3%; in assay [4] (setting [7]), -1%; in assay [4] (setting [8]), 35%; in assay [4] (at 50.0 µM), 41.2%. In addition, the figures for the growth inhibition in assay [5] (setting [7]), in assay [5] (setting [8]) and in assay [5] (at 50.0 µM) were -3%, 41% and 78.5% (active), respectively.
Turning to `COc1nc2nc(C(O)C(O)CO)cnc2c(=O)n1C` (centres undefined), the growth inhibition was -5.55% [middle of 4 runs] in assay [1] (at 50.0 µM), -6.55% [middle of 4 runs] in assay [2] (at 50.0 µM), -5.2% [middle of 4 runs] in assay [6] (at 50.0 µM) and 7.15% [middle of 4 runs] in assay [4] (at 50.0 µM).
Consider `O=C(OC1COC(OC(=O)c2ccccc2)C(OC(=O)c2ccccc2)C1OC(=O)c1ccccc1)c1ccccc1` (centres undefined), for which the growth inhibition in assay [1] (at 50.0 µM) is 20.4% [middle of 4 runs]; in assay [2] (at 50.0 µM), -7.1% [middle of 4 runs]; in assay [6] (at 50.0 µM) it was 9.5% [middle of 4 runs]; in assay [3] (at 50.0 µM) it was -21.6% [middle of 4 runs]; in assay [5] (at 50.0 µM), -4.1% [middle of 4 runs].
Consider `O=[N+]([O-])c1ccc2ccccc2c1O`, for which the growth inhibition in assay [1] (setting [7]) was 2%; in assay [1] (setting [8]), 94% (active); in assay [1] (at 50.0 µM), 96.7% (active); in assay [2] (setting [7]) it was 8%; in assay [2] (setting [8]), 97% (active); in assay [2] (at 50.0 µM), 97.7% (active). The growth inhibition in assay [3] (setting [7]) was 3%; in assay [3] (setting [8]), 98% (active); in assay [3] (at 50.0 µM) it was 97.4% (active); in assay [4] (setting [7]), -3%; in assay [4] (setting [8]) it was 93% (active); in assay [4] (at 50.0 µM), 95.5% (active). The growth inhibition was 3% in assay [5] (setting [7]), 97% (active) in assay [5] (setting [8]) and 98.5% (active) in assay [5] (at 50.0 µM).
Turning to `COc1cc(/C=C/C(=O)NCCCCN=[N+]=[N-])ccc1OCc1ccccc1`, the growth inhibition in assay [1] (setting [7]) was -1%; in assay [1] (setting [8]), -13%; in assay [1] (at 50.0 µM), 89.8% (active); in assay [2] (setting [7]), 1%; in assay [2] (setting [8]), -11%; in assay [2] (at 50.0 µM), 82.2% (active). Moreover, the growth inhibition in assay [3] (setting [7]) was -9%; in assay [3] (setting [8]), -13%; in assay [3] (at 50.0 µM), -3.15%; in assay [4] (setting [7]), -6%; in assay [4] (setting [8]) it was -8%; in assay [4] (at 50.0 µM), 10.1%. In addition, the results for the growth inhibition in assay [5] (setting [7]), in assay [5] (setting [8]) and in assay [5] (at 50.0 µM) were -3%, -11% and 39.9%, respectively.
On to `COC1OC(C(O)CO)C(O)C(O)C1O` (centres undefined), for which the growth inhibition in assay [2] (at 50.0 µM) is 13.7% [middle of 4 runs]; in assay [6] (at 50.0 µM) it was 12.2% [middle of 4 runs]; in assay [5] (at 50.0 µM), 25.1% [middle of 4 runs].
